Sampled rows, rich in hits. Any-hit rate of the full collection: about 3.6%.
EBV LMP1 NFkB: EBV LMP1-driven NF-kappaB luciferase reporter inhibitors, primary screen, cell-based, luminescence, single point; actives 0.69% (n = 350,000); LMP1-induced NF-kappaB luciferase reporter cells; inhibition, % at 12.5 µM; in the data active means inhibition above about 41%;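 further: 0% = neutral control wells and 100% = reference inhibitor control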
TWEAK Fn14 block: inhibitors of TWEAK-Fn14 signaling, primary screen, luciferase reporter cells, uHTS; TWEAK-stimulated Fn14 reporter cells, luciferase luminescence, 8 h; inhibition, % at 10 µM; actives 2% (n = 360,000); AID 1159606, 2016; in the data active means inhibition above about 50%
TROY signal inh: inhibitors of TROY-driven NF-kB signaling, primary screen, Q293 LMP1-TROYcd cells, NF-kB luciferase, uHTS. Q293 LMP1-TROYcd NF-kB luciferase reporter, 4 h. inhibition, % at 10 µM. actives 0.98% (n = 360,000). AID 1347056, 2019;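 active means compounds whose plate-normalised and pattern-corrected inhibition of the luciferase reporter signal at the single screening dose is 50% or more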
HSF1 inhib: HSF1 inhibitors in luciferase reporter cells, primary screen, cell-based, NIH3T3, luminescence | NIH3T3-HGL HSE-luciferase, MG132-induced, luminescence 8 h; hits give low values | activity change, negative = inhibition, % at 7.5 µM (by protocol) | actives 0.77% (n = 300,000) | AID 2098, 2009;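 active means more than half of replicate wells show activity change below -50%, luminescence cut by over half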;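 further: luciferase reports HSF-1 transcriptional activity via heat shock element; 0% = median of DMSO wells and -100% = zero luminescence signal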
LGR2 inh: inhibitors of bursicon-induced LGR2 CRE-luciferase signal, primary screen, cell-based, HEK293, CRE-luciferase reporter, bursicon stimulation; actives 0.35% (n = 380,000); inhibition, % at 9.99 µM; Drosophila bursicon receptor LGR2 (rickets); bursicon-stimulated, 4 h;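 active means drop in luminescence signal, shown as inhibition above about 50% in the replicate tests, limit read from the data, passing the limit was not always enough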;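 further: agonist challenge used bursicon conditioned medium at about half maximal strength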
HSF-1 act: HSF-1 activators, primary screen, NIH3T3-HGL cells, MG132 stress, luminescence, single point; NIH3T3-HGL HSF-1 luciferase reporter, 8 h; 100% = twice DMSO control signal; activation, % at 9 µM; actives 1.7% (n = 300,000); AID 504408, 2011;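 active means mean replicate activation of at least 50% with a set share of replicates each reaching 50%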;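 further: 0% = median of the neutral control wells and 100% = twice that signal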
The depositor's hits bear a star.

`O=C(CCCCN1CCCCC1)c1ccccc1` gave EBV LMP1 NFkB 7.4, TWEAK Fn14 block -5.5, TROY signal inh -16.7, HSF1 inhib 0.1, LGR2 inh 1.2 and HSF-1 act 3.8.
For C[C@@H]1CCCCO[C@@H](CN(C)C)[C@@H](C)CN([C@H](C)CO)C(=O)c2cc(NC(=O)Cc3ccccc3)ccc2O1 the results were LGR2 inh 2.4.
`COc1cc2oc(=O)cc(-c3ccc(-c4ccc(CO)cc4)cc3)c2c(OC)c1OC` gave EBV LMP1 NFkB 12.7, TWEAK Fn14 block 65.6*, TROY signal inh 43.5 and LGR2 inh 2.3.
Screening Cc1ccc(C2=N/C(=C\N3CCCCC3)C(=O)O2)cc1 returned EBV LMP1 NFkB -23.8, TWEAK Fn14 block 22.5, TROY signal inh -22.3, HSF1 inhib 21.3 and HSF-1 act 62.5*.
Screening CS(=O)(=O)N(CC(=O)NCCSC1CCCCC1)c1ccc2c(c1)OCO2 returned EBV LMP1 NFkB -6.1, TWEAK Fn14 block -1.4, TROY signal inh -14.7, HSF1 inhib -67.3* and HSF-1 act -74.1.
For Cc1ccc(CN2CCN(Cc3cccc(OCCO)c3)CC2CCO)o1 (stereo unspecified) the results were EBV LMP1 NFkB 2.9, TWEAK Fn14 block 7.1, TROY signal inh 3.3, HSF1 inhib -86.2* and HSF-1 act -88.5.
Screening COc1ccc(Cn2c(O)c(C=Nc3ccccc3C(=O)O)c3ccccc3c2=O)cc1 returned EBV LMP1 NFkB 43.5*, TWEAK Fn14 block 43.9, TROY signal inh 52.0*, HSF1 inhib -45.1, LGR2 inh 19.9 and HSF-1 act -43.4.
O=C(Nc1cc(Cl)cc(Cl)c1)C(c1ccccc1)N1CCCCC1 (stereo unspecified) was read as EBV LMP1 NFkB 1.8, TWEAK Fn14 block -4.4, TROY signal inh -14.0, HSF1 inhib -1.4, LGR2 inh 7.4 and HSF-1 act 19.6.
COc1ccc(NC(=O)N(C)C[C@H]2OCCCC[C@H](C)Oc3ccc(NC(=O)C4CCCCC4)cc3C(=O)N([C@@H](C)CO)C[C@H]2C)cc1 was read as LGR2 inh 35.4.
Cc1ccc2c(c1)C(=NC1CCCCC1)c1cc3ccccc3nc1-2 was read as EBV LMP1 NFkB -25.9, TWEAK Fn14 block 44.9, TROY signal inh -28.6, HSF1 inhib 44.2, LGR2 inh -12.6 and HSF-1 act 60.1*.
Screening Cn1cnc(CCNC(=O)C[C@@H]2CC[C@@H]3[C@H](COC[C@H](O)CN3C(=O)C3CC3)O2)c1 returned LGR2 inh 13.5.
Cc1cc(/C=C2/C(=O)NN(c3ccccc3)C2=O)c(C)n1-c1cccc(O)c1 was read as EBV LMP1 NFkB 16.6, TWEAK Fn14 block 91.7*, TROY signal inh 80.8*, HSF1 inhib -63.3*, LGR2 inh -30.7 and HSF-1 act -68.9.
For CCN(C(=O)CSc1nc2cc(Cl)ccc2c(=O)n1Cc1ccco1)C1CCS(=O)(=O)C1 (stereo unspecified) the results were EBV LMP1 NFkB 5.4, TWEAK Fn14 block -7.4, TROY signal inh 8.5, HSF1 inhib 12.7, LGR2 inh 9.9 and HSF-1 act 14.4.
`COc1ccc(NC(=O)c2cc(C)n(Cc3cccs3)c2C)cc1` gave EBV LMP1 NFkB -15.0, TWEAK Fn14 block -18.9, TROY signal inh -25.8, HSF1 inhib 40.2, LGR2 inh -69.3 and HSF-1 act 67.6*.
Screening O=C(C[C@H]1C[C@@H]2c3cc(NC(=O)Nc4ccccc4F)ccc3O[C@@H]2[C@@H](CO)O1)NCc1ccncc1 returned LGR2 inh -8.8.
O=C1C(Nc2ccccc2)=C(N2CCCCC2)C(=O)c2ccccc21 was read as EBV LMP1 NFkB 5.1, TWEAK Fn14 block 21.5, TROY signal inh -36.7, HSF1 inhib -0.5 and HSF-1 act -4.0.

Source: PubChem (several laboratories)
